A short description of experiment [1]: qHTS assay to test for compound auto fluorescence at 535 nm (green) in HEK293 cells (AID 720680). For orientation: qHTS replaces the single test concentration by a dilution series.
Experiment [2] can be described thus: qHTS assay to test for compound auto fluorescence at 460 nm (blue) in HEK293 cell free culture (AID 720681). Put shortly: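 Blue fluorescence (Ex 405/Em 460 nm, triamterene-equivalent) was read immediately after pin transfer of compound or DMSO into medium (DMEM, 10% FBS) without cells.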
Experiment [3] is described as follows: qHTS assay to test for compound auto fluorescence at 535 nm (green) in HEK293 cell free culture (AID 720682). Put shortly: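 Cell-free medium (DMEM, 10% FBS) receives compound or DMSO by pintool. Plate read directly at Ex 485/Em 535 nm. Signal converted to fluorescein equivalency.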
The nature of experiment [4]: qHTS assay to test for compound auto fluorescence at 590 nm (red) in HEK293 cell free culture (AID 720683). Put shortly: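 Red-channel autofluorescence of compounds in culture medium (DMEM, 10% FBS), no cells, measured at 540/590 nm. Rose Bengal sodium is the reference fluorophore for equivalence.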
Experiment [5] in a line: qHTS assay to test for compound auto fluorescence at 590 nm (red) in HepG2 cell free culture (AID 720684). Put shortly:
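No cells present: MEM + 10% FBS only. Compound pinned in, red label read (540/590 nm). Activity = fluorescence equivalent to Rose Bengal sodium.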

Experiment [6] is described as follows: qHTS assay to test for compound auto fluorescence at 460 nm (blue) in HepG2 cell free culture (AID 720685). Put shortly:
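Cell-free plates of MEM plus 10% FBS received 23 nL compound or DMSO vehicle; blue-channel (405/460 nm) intensity scored against triamterene as reference fluorophore.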

Experiment [7] in a line: qHTS assay to test for compound auto fluorescence at 535 nm (green) in HepG2 cell free culture (AID 720686).
Experiment [8] can be described thus: qHTS assay to test for compound auto fluorescence at 460 nm (blue) in HepG2 cells (AID 720687). Put shortly: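 Blue-channel autofluorescence (Ex/Em 405/460 nm, triamterene-equivalent) was measured after 1 hr compound exposure at 37 C, 5% CO2. Cells were HepG2, plated overnight at 37 C in MEM plus 10% FBS.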
Experiment [9] concerns the target Glucocorticoid receptor (Homo sapiens) (UniProt P04150). Nature of the experiment: qHTS assay to identify small molecule agonists of the glucocorticoid receptor (GR) signaling pathway (AID 720691; active = well fitted activation curve with a large enough effect in the signal ratio in the repeat runs, not every such curve was filed as active; the % refers to the signal ratio). Put shortly:
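Measures GR pathway activation through a GRE-beta-lactamase reporter stably integrated in HeLa cells, with 18 h compound treatment at 37 C and fluorescence detection using a FRET substrate.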

A short description of experiment [10]: qHTS assay to identify small molecule antagonists of the glucocorticoid receptor (GR) signaling pathway - cell viability counter screen (AID 720693). Note: nearly all actives have a fitted effect of over 55% in size. Note: potency is the fitted concentration of half-maximal effect.
Experiment [11] in a line: qHTS assay for identifying genotoxic compounds that show differential cytotoxicity against isogenic chicken DT40 cell lines with known DNA damage response pathways - Rev3 mutant cell line (AID 743014). Note: nearly all actives have a fitted effect of over 55% in size. Note: potency is the fitted concentration of half-maximal effect.
Experiment [12] in a line: qHTS assay for identifying genotoxic compounds that show differential cytotoxicity against isogenic chicken DT40 cell lines with known DNA damage response pathways - wild type cell line (AID 743012). Note: nearly all actives have a fitted effect of over 60% in size. Note: potency is the fitted concentration of half-maximal effect. Put shortly: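 Endpoint: CellTiter-Glo luminescence, 30 min RT. Cells: wild type DT40, 300/well. Exposure: compounds in DMSO, 40 h, 37 C/5% CO2, after ~0.5 h pre-incubation.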

Experiment [13] is described as follows: qHTS assay for identifying genotoxic compounds that show differential cytotoxicity against isogenic chicken DT40 cell lines with known DNA damage response pathways - Rad54/Ku70 mutant cell line (AID 743015). Note: nearly all actives have a fitted effect of over 60% in size. Note: potency is the fitted concentration of half-maximal effect.
Experiment [14] can be described thus: qHTS assay to identify small molecule antagonists of the androgen receptor (AR) signaling pathway - cell viability counter screen (AID 743033; note: nearly all actives have a fitted effect of over 45% in size; note: potency is the fitted concentration of half-maximal effect).
Experiment [15] is described as follows: qHTS assay to identify small molecule antagonists of the androgen receptor (AR) signaling pathway using the MDA cell line - cell viability counter screen (AID 743041; note: nearly all actives have a fitted effect of over 45% in size; note: potency is the fitted concentration of half-maximal effect). Put shortly: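 Using the breast carcinoma line MDA-kb2 AR-luc, test chemicals were co-incubated with R1881 for 16 h; CellTiter-Fluor reagent, added at 15.5 h, provided a fluorescence measure of live cells.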

Experiment [16] concerns the target Androgen receptor (Homo sapiens) (UniProt P10275). Put plainly: qHTS assay to identify small molecule antagonists of the androgen receptor (AR) signaling pathway (AID 743035; active = well fitted inhibition curve with a large enough effect in the signal ratio in the repeat runs, not every such curve was filed as active; the % refers to the signal ratio). Put shortly: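 R1881 agonist challenge of a HEK293 UAS-beta-lactamase AR reporter line in the presence of compound (16 h, 37C); signal taken as FRET fluorescence after 2 h with LiveBLAzer B/G substrate at room temperature.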

Experiment [17] has the same target. Put plainly: qHTS assay to identify small molecule agonists of the androgen receptor (AR) signaling pathway using the MDA cell line (AID 743040; note: nearly all actives have a fitted effect of over 20% in size). Put shortly:
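Stable MMTV-luciferase reporter in MDA-kb2 cells; note the promoter carries GR as well as AR response elements. 16 h compound treatment, 37C, 0% CO2; ONE-Glo luminescence endpoint.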

Experiment [18] has the same target. Put plainly: qHTS assay to identify small molecule antagonists of the androgen receptor (AR) signaling pathway using the MDA cell line (AID 743042; note: nearly all actives have a fitted effect of over 55% in size). Put shortly: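 Antagonist mode: compounds plus R1881 agonist added to MDA-kb2 AR-luc cells, incubated 16 h at 37C. Luciferase reporter luminescence quantified, with multiplexed CellTiter-Fluor readout for cell viability.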

For experiment [19], the target named is Glucocorticoid receptor (Homo sapiens) (UniProt P04150). Put plainly: qHTS assay to identify small molecule antagonists of the glucocorticoid receptor (GR) signaling pathway (AID 720692; active = well fitted inhibition curve with a large enough effect in the signal ratio in the repeat runs, not every such curve was filed as active; the % refers to the signal ratio). Put shortly: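 Tox21 10K library screened in concentration-response for blockade of dexamethasone (5 nM final)-induced GRE-bla reporter activity in HeLa cells; 18 h treatment, fluorescence read.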
Sequence of Glucocorticoid receptor (Homo sapiens) (P04150 whole entry, looked up): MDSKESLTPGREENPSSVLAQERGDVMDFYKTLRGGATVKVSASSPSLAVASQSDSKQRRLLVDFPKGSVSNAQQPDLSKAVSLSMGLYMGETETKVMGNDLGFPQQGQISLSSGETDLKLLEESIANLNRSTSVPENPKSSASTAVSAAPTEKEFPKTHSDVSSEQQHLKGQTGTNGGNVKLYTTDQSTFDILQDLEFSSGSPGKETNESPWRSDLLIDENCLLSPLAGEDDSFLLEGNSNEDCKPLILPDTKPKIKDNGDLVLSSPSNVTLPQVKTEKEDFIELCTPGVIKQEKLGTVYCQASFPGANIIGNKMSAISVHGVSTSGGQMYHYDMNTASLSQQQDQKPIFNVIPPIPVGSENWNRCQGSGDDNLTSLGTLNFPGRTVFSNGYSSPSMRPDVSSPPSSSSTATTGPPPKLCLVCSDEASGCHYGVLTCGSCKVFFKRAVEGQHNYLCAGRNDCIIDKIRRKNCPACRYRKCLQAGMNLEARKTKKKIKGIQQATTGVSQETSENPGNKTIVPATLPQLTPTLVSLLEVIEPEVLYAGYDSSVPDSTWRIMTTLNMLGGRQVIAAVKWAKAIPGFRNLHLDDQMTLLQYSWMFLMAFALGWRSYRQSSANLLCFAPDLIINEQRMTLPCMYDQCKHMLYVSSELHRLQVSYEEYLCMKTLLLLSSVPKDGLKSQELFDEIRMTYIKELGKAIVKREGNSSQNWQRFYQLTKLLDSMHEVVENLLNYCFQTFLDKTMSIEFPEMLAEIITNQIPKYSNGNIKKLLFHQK

Molecules are shown by their SMILES. Where “and” joins values, the source holds several entries; their conditions need not be identical. Equal entries are not always repeated. Records with an inconclusive call do not appear. Calls of active or inactive are those of the source. Unless noted, calls come from the whole dose curve; as a rule, active = well fitted curve in the direction sought with a large enough effect in the repeat runs; inconclusive = weak or mixed curves; inactive = no such curve, though single readings can be large; an effect the other way counts as inactive or inconclusive.

Sequence of Androgen receptor (Homo sapiens) (P10275 whole entry, looked up): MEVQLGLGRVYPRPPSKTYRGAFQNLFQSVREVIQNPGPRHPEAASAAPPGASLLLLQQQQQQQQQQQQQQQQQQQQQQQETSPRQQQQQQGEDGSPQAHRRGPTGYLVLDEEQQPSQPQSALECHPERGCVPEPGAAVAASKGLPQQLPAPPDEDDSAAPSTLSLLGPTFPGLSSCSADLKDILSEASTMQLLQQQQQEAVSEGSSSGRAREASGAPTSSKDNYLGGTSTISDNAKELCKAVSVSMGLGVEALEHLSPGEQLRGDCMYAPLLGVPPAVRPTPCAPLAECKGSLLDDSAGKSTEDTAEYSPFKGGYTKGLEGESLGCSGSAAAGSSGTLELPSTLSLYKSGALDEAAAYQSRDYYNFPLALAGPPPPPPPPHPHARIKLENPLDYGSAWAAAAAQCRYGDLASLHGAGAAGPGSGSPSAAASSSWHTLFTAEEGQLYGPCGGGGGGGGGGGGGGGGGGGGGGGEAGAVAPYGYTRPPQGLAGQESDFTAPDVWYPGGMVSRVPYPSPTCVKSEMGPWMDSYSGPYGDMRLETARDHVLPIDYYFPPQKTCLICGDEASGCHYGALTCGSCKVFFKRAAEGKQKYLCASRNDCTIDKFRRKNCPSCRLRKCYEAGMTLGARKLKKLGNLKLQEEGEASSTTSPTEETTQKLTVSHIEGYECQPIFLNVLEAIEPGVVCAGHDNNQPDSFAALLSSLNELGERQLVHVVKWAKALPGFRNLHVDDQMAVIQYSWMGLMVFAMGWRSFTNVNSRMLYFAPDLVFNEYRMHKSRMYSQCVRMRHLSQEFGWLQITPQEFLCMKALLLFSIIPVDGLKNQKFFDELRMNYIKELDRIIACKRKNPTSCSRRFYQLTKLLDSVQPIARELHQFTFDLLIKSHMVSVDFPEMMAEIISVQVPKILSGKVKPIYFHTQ

Regarding `CCCCCC(C)OC(=O)COc1ccc(Cl)c2cccnc12` (centres undefined), the Potency entry in [1], in experiment [2], in experiment [3], in [4], in experiment [5] and in experiment [6] was “inactive” each time. The Potency entry in experiment [7], in [8], in [9], in experiment [10] and in [11] was “inactive” in each case.
For the molecule `CCCCCCCCCCCCCCCC[N+](C)(C)CC`, the Potency result in experiment [1], in experiment [2], in [3], in experiment [4], in experiment [5] and in experiment [6] was “inactive” throughout. For the same molecule, the Potency entry in [7] and in experiment [8] was “inactive” in each case. For the same molecule, the Potency in [10] was 13.4 µM (active) and 17.4 µM (active); in [12], 376 nM (active) and 866 nM (active); in experiment [13], 473 nM (active) and 866 nM (active); in [14] it was 9.52 µM (active) and 21.9 µM (active); in [15], 18.8 µM (active) and 43.4 µM (active).
Regarding `Cc1cc(C(C)(C)C)c(O)c(C)c1Cn1c(=O)n(Cc2c(C)cc(C(C)(C)C)c(O)c2C)c(=O)n(Cc2c(C)cc(C(C)(C)C)c(O)c2C)c1=O`, the Potency result in [1], in experiment [2], in [3], in experiment [4], in [5] and in experiment [6] was “inactive” each time. The Potency entry in experiment [7], in experiment [8], in [9], in [10], in experiment [11] and in experiment [13] was “inactive” in each case. Moreover, the Potency result in [14] and in [15] was “inactive” each time.
With `CCn1c2ccccc2c2cc([N+](=O)[O-])ccc21`, the Potency result in experiment [1], in experiment [2], in experiment [3], in experiment [4], in [5] and in experiment [6] was “inactive” each time. The Potency result in experiment [7], in experiment [8], in [10], in experiment [14] and in experiment [15] was “inactive” each time. The values for the Potency in [12] and in experiment [11] were 48.6 µM (active) and 27.3 µM (active), respectively.
In the case of `CCOC(=O)Cn1cccc1-c1nc(-c2ccc(OC)cc2)c(-c2ccc(OC)cc2)s1`, the Potency result in experiment [1], in experiment [2], in experiment [3], in experiment [4], in [5] and in [6] was “inactive” each time. The Potency entry in experiment [7], in experiment [8], in experiment [9], in experiment [10], in experiment [13] and in experiment [14] was “inactive” each time. The Potency result in experiment [16], in experiment [15] and in [18] was “inactive” throughout. In [17], the molecule was called inactive.
Take `OC1CCC(C2CCCCC2)CC1` (centres undefined): the Potency entry in experiment [1], in experiment [2], in experiment [3], in experiment [4], in [5] and in [6] was “inactive” throughout. Also, the Potency entry in [7], in experiment [8], in [9], in experiment [10], in experiment [12] and in experiment [14] was “inactive” each time.
Consider `CNC(=O)c1ccccc1Sc1ccc2c(/C=C/c3ccccn3)n[nH]c2c1`, for which the Potency entry in experiment [1], in experiment [2], in experiment [3], in experiment [4], in experiment [5] and in experiment [6] was “inactive” in each case. The Potency entry in [7], in [8], in [19], in [10], in [14] and in [15] was “inactive” throughout. The Potency in experiment [12] was 2.11 µM (active); in experiment [11] it was 2.37 µM (active); in experiment [13], 2.66 µM (active).
Consider `CC(C)NC[C@@H](O)COc1ccc(CC(N)=O)cc1`, for which the Potency entry in [1], in [2], in experiment [3], in [4], in experiment [5] and in experiment [6] was “inactive” throughout. Moreover, the Potency result in experiment [7], in experiment [8], in [10], in experiment [12] and in experiment [15] was “inactive” throughout.
Regarding `Cc1ccc(O)c(O)c1`, the Potency entry in [1], in experiment [2], in [3], in [4], in experiment [5] and in experiment [6] was “inactive” each time. Besides, the Potency entry in experiment [7], in experiment [8], in [14] and in experiment [15] was “inactive” in each case. For the same molecule, the Potency is 53.4 µM (active) in [10], 16.7 µM (active) in experiment [12], 13.3 µM (active) in [11] and 21.1 µM (active) in experiment [13].

The values are drawn from PubChem BioAssay (Tox21).
